Source: the supplement of paper PMC4466140

Tests used:
Test in all cases: SPOT peptide array binding signal intensity (averaged, normalized) (arbitrary units (background-subtracted, floor 0; scale differs between SH3 domains)); higher = stronger binding of the SH3 domain to the peptide
[1] = biological target: AgAbp1
Description: (§1)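 GST-tagged SH3 domains from S. cerevisiae (Sc), A. gossypii (Ag), C. albicans (Ca) and S. pombe (Sp) were incubated at 10 ug/ml overnight at 4 C on cellulose SPOT membranes carrying 292 synthetic 15-mer peptides mined from the S. cerevisiae proteome (cysteines replaced by serines). Binding was detected with anti-GST antibody, HRP secondary and chemiluminescence, quantified with Genespotter, and reported as normalized spot intensities averaged over biological replicates.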

[2] = biological target: AgBbc1
Description: as §1

[3] = biological target: AgBem1-D1
Description: as §1

[4] = biological target: AgBzz1-D1
Description: as §1

[5] = biological target: AgBzz1-D2
Description: as §1

[6] = biological target: AgCyk3
Description: as §1

[7] = biological target: AgFus1
Description: as §1

[8] = biological target: AgHof1
Description: as §1

[9] = biological target: AgHse1
Description: as §1

[10] = biological target: AgLsb1
Description: as §1

[11] = biological target: AgLsb4
Description: as §1

[12] = biological target: AgMyo5
Description: as §1

[13] = biological target: AgNbp2
Description: as §1

[14] = biological target: AgRvs167
Description: as §1

[15] = biological target: AgSho1
Description: as §1

[16] = biological target: AgSla1-D1-D2
Description: as §1

[17] = biological target: AgSla1-D3
Description: as §1

[18] = biological target: CaAbp1-D1
Description: as §1

[19] = biological target: CaAbp1-D2
Description: as §1

[20] = biological target: CaBbc1
Description: as §1

[21] = biological target: CaBem1-D1
Description: as §1

[22] = biological target: CaBzz1-D1
Description: as §1

[23] = biological target: CaBzz1-D2
Description: as §1

[24] = biological target: CaCyk3
Description: as §1

[25] = biological target: CaFus1
Description: as §1

[26] = biological target: CaHof1
Description: as §1

[27] = biological target: CaHse1
Description: as §1

[28] = biological target: CaLsb1
Description: as §1

[29] = biological target: CaLsb4
Description: as §1

[30] = biological target: CaMyo5
Description: as §1

[31] = biological target: CaNbp2
Description: as §1

[32] = biological target: CaRvs167
Description: as §1

[33] = biological target: CaRvs167-3
Description: as §1

[34] = biological target: CaSho1
Description: as §1

[35] = biological target: CaSla1-D1-D2
Description: as §1

[36] = biological target: CaSla1-D3
Description: as §1

[37] = biological target: ScAbp1
Description: as §1

[38] = biological target: ScBbc1
Description: as §1

[39] = biological target: ScBem1-D1
Description: as §1

[40] = biological target: ScBzz1-D1
Description: as §1

[41] = biological target: ScBzz1-D2
Description: as §1

[42] = biological target: ScCyk3
Description: as §1

[43] = biological target: ScFus1
Description: as §1

[44] = biological target: ScHof1
Description: as §1

[45] = biological target: ScHse1
Description: as §1

[46] = biological target: ScLsb1
Description: as §1

[47] = biological target: ScLsb2
Description: as §1

[48] = biological target: ScLsb3
Description: as §1

[49] = biological target: ScLsb4
Description: as §1

[50] = biological target: ScMyo3
Description: as §1

[51] = biological target: ScMyo5
Description: as §1

[52] = biological target: ScNbp2
Description: as §1

[53] = biological target: ScPex13
Description: as §1

[54] = biological target: ScRvs167
Description: as §1

[55] = biological target: ScSho1
Description: as §1

[56] = biological target: ScSla1-D1-D2
Description: as §1

[57] = biological target: ScSla1-D3
Description: as §1

[58] = biological target: SpAbp1-D1
Description: as §1

[59] = biological target: SpBbc1
Description: as §1

[60] = biological target: SpBzz1-D1
Description: as §1

[61] = biological target: SpBzz1-D2
Description: as §1

[62] = biological target: SpCyk3
Description: as §1

[63] = biological target: SpHof1
Description: as §1

[64] = biological target: SpHof1-2
Description: as §1

[65] = biological target: SpHof1-3
Description: as §1

[66] = biological target: SpHse1
Description: as §1

[67] = biological target: SpLsb1
Description: as §1

[68] = biological target: SpLsb4
Description: as §1

[69] = biological target: SpMyo1
Description: as §1

[70] = biological target: SpNbp2
Description: as §1

[71] = biological target: SpPex13
Description: as §1

[72] = biological target: SpRvs167
Description: as §1

[73] = biological target: SpSla1-D1-D2
Description: as §1

[74] = biological target: SpSla1-D3
Description: as §1

B1: unnamed (peptide)
chain: GLRRARYKFPGQQKI
SPOT peptide array binding signal intensity [1]: 36.5 | SPOT peptide array binding signal intensity [2]: 30 | SPOT peptide array binding signal intensity [3]: 75 | SPOT peptide array binding signal intensity [4]: 22.5 | SPOT peptide array binding signal intensity [5]: 26 | SPOT peptide array binding signal intensity [6]: 3 | SPOT peptide array binding signal intensity [7]: 230 | SPOT peptide array binding signal intensity [8]: 24.5 | SPOT peptide array binding signal intensity [9]: 283 | SPOT peptide array binding signal intensity [10]: 17.2 | SPOT peptide array binding signal intensity [11]: 32.5 | SPOT peptide array binding signal intensity [12]: 2 | SPOT peptide array binding signal intensity [13]: 55 | SPOT peptide array binding signal intensity [14]: 5.67 | SPOT peptide array binding signal intensity [15]: 22 | SPOT peptide array binding signal intensity [16]: 228 | SPOT peptide array binding signal intensity [17]: 3 | SPOT peptide array binding signal intensity [18]: 388 | SPOT peptide array binding signal intensity [19]: 257 | SPOT peptide array binding signal intensity [20]: 91.5 | SPOT peptide array binding signal intensity [21]: 11 | SPOT peptide array binding signal intensity [22]: 74.5 | SPOT peptide array binding signal intensity [23]: 69 | SPOT peptide array binding signal intensity [24]: 20.5 | SPOT peptide array binding signal intensity [25]: 254 | SPOT peptide array binding signal intensity [26]: 1 | SPOT peptide array binding signal intensity [27]: 11.5 | SPOT peptide array binding signal intensity [28]: 0.5 | SPOT peptide array binding signal intensity [29]: 13 | SPOT peptide array binding signal intensity [30]: 2.5 | SPOT peptide array binding signal intensity [31]: 140 | SPOT peptide array binding signal intensity [32]: 15.2 | SPOT peptide array binding signal intensity [33]: 105 | SPOT peptide array binding signal intensity [34]: 254 | SPOT peptide array binding signal intensity [35]: 75 | SPOT peptide array binding signal intensity [36]: 3 | SPOT peptide array binding signal intensity [37]: 36 | SPOT peptide array binding signal intensity [38]: 19 | SPOT peptide array binding signal intensity [39]: 24 | SPOT peptide array binding signal intensity [40]: 19 | SPOT peptide array binding signal intensity [41]: 22 | SPOT peptide array binding signal intensity [42]: 107 | SPOT peptide array binding signal intensity [43]: 244 | SPOT peptide array binding signal intensity [44]: 1.5 | SPOT peptide array binding signal intensity [45]: 854 | SPOT peptide array binding signal intensity [46]: 8.25 | SPOT peptide array binding signal intensity [47]: 5 | SPOT peptide array binding signal intensity [48]: 63 | SPOT peptide array binding signal intensity [49]: 13 | SPOT peptide array binding signal intensity [50]: 2 | SPOT peptide array binding signal intensity [51]: 4.5 | SPOT peptide array binding signal intensity [52]: 167 | SPOT peptide array binding signal intensity [53]: 8.5 | SPOT peptide array binding signal intensity [54]: 31 | SPOT peptide array binding signal intensity [55]: 296 | SPOT peptide array binding signal intensity [56]: 294 | SPOT peptide array binding signal intensity [57]: 5 | SPOT peptide array binding signal intensity [58]: 196 | SPOT peptide array binding signal intensity [59]: 2 | SPOT peptide array binding signal intensity [60]: 145 | SPOT peptide array binding signal intensity [61]: 0.5 | SPOT peptide array binding signal intensity [62]: 6 | SPOT peptide array binding signal intensity [63]: 180 | SPOT peptide array binding signal intensity [64]: 5 | SPOT peptide array binding signal intensity [65]: 199 | SPOT peptide array binding signal intensity [66]: 268 | SPOT peptide array binding signal intensity [67]: 26 | SPOT peptide array binding signal intensity [68]: 56 | SPOT peptide array binding signal intensity [69]: 1 | SPOT peptide array binding signal intensity [70]: 120 | SPOT peptide array binding signal intensity [71]: 16 | SPOT peptide array binding signal intensity [72]: 12.5 | SPOT peptide array binding signal intensity [73]: 1 | SPOT peptide array binding signal intensity [74]: 13
